Only some compounds are listed: those with a hit (about 2.4% of all), similar ones and a draw of the others.
Pol kappa inh: blocks human DNA polymerase kappa activity. purified Pol kappa, fluorescent DNA synthesis assay, 10 min. Potency, µM (doses to about 107 µM), for the others: at the top dose activity, negative = inhibition, usual class: inhibitors. 400,000 compounds, 0.53% hits. AID 588579; also: % is scaled to controls: 0 for no effect and ±100 for the full control effect
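10 nM Pol kappa was preincubated with compounds for 15 min at room temperature. Reaction started with 50 nM (final) substrate. Fluorescence read kinetically at 0 and 10 min.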
POLI inh: inhibitors of human DNA polymerase iota; Q9UNA4; Pol iota fluorescent replication assay, 10 min; Potency, µM (doses to about 115 µM), for inactives: at the top dose activity, negative = inhibition, actives largely listed as inhibitors; 390,000 compounds, 1% hits; AID 588590
Target sequence (Q9UNA4 whole entry, looked up): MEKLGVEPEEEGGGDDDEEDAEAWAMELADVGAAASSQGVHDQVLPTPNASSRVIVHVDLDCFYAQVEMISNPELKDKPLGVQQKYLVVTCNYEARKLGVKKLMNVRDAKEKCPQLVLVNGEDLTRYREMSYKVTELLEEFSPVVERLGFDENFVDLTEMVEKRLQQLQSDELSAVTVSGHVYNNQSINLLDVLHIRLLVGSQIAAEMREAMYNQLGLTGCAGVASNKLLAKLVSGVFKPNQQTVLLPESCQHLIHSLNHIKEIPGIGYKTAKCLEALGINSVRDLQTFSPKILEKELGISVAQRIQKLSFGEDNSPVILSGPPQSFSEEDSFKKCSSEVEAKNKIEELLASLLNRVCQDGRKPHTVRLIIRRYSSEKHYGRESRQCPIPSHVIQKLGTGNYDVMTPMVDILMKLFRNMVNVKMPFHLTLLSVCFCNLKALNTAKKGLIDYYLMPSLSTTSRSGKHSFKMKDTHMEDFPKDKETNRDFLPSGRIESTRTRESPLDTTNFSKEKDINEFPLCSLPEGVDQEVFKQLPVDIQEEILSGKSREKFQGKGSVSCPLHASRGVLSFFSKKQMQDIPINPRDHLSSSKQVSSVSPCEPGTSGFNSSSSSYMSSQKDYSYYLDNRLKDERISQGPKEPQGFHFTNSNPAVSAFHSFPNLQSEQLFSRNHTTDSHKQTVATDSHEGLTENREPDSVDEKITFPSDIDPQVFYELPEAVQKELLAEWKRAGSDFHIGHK
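Fluorescent replication assay read twice, at 0 min and 10 min after adding 50 nM (final) substrate. Enzyme (10 nM) and compounds were first incubated 15 min at room temperature; enzyme-free buffer wells were negative controls.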
POLB inh: DNA polymerase beta (human) inhibition; Pol beta primer extension/strand displacement, fluorescence kinetic; P06746; Potency, µM (doses to about 114 µM), without a hit: at the highest dose activity change, negative = inhibition, hits mostly inhibitors; 340,000 compounds, 1.3% hits; also: % is scaled to controls: 0 for no effect and ±100 for the full control effect
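Enzyme-only controls used 10 nM Pol beta; buffer lacking enzyme served as negative control. Compound preincubated 15 min, then 50 nM substrate added; 0 and 10 min reads at room temperature.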
POLH inh: DNA polymerase eta (human) inhibition; recombinant Pol eta, fluorescent DNA replication assay; Potency, µM (doses to about 114 µM), for the others: at the top dose activity change, negative = inhibition, most hits filed as inhibitors; 390,000 compounds, 1.2% hits; AID 588591; also: % is scaled to controls: 0 for no effect and ±100 for the full control effect
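Pol eta at 10 nM preincubated with compounds 15 min at room temperature; reaction started with fluorescent substrate (50 nM final) and read kinetically at 0 and 10 min.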
FEN1 inhibitor: blocks human flap endonuclease 1 | Potency, µM (highest dose often 114 µM), for inactives: at the highest dose activity change, negative = inhibition, hits mostly inhibitors | 390,000 compounds, 0.35% hits | Recombinant FEN1 flap cleavage, fluorescence, 15 min | P39748; also: % is scaled to controls: 0 for no effect and ±100 for the full control effect; nearly all actives have a fitted effect of over 65% in size
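FEN1 at 10 nM, compound pretreatment for 15 min (room temperature), 50 nM final substrate to initiate; endpoint reads at 0 and 15 min; DMSO-only plates used as vehicle background.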
PGK inhibitor: inhibitors of T. brucei phosphoglycerate kinase; PGK/GAPDH coupled, Kinase-Glo luminescence, 60 min; 380,000 compounds, 0.043% hits; Potency, µM (titrated, usually from 57.5 µM), without a hit: at the highest dose activity change, negative = inhibition, actives largely listed as inhibitors; P07378; also: % is scaled to controls: 0 for no effect and ±100 for the full control effect; nearly all actives have a fitted effect of over 60% in size
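Recombinant glycosomal PGK reaction used 1,3-bisphosphoglycerate generated in-well by GAPDH (100nM final) in 100mM TEA pH 7.6, 5mM MgCl2, 0.01% Tween-20. After 60 minutes at room temperature, ATP was read by Kinase-Glo Plus luminescence end-point.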
Active calls of the source: *; i = inactive; ? = inconclusive; . = no result shown; ! = a repeat was not active; [ ] = remark or other dose. Calls follow the shape of the dose curve; as a rule, active = well fitted curve in the direction sought with a large enough effect; inconclusive = small, poorly fitted or top-dose-only effect, or another doubt; inactive = no such curve, though single readings can be large; an effect the other way counts as inactive or inconclusive. Potency is read from the fitted curve at half-maximal effect.

SMILES	Pol kappa inh	POLI inh	POLB inh	POLH inh	FEN1 inhibitor	PGK inhibitor
COc1ccccc1NC(=O)c1cccc(S(=O)(=O)N2CCOCC2)c1	0.0%	7.0%	0.1%	-15.8%	37.7%	i
Clc1ccccc1Nc1nc2ccccc2o1	-12.6%	8.8%	.	-4.9%	2.3%	?
CCN(CC)C(=O)c1sc2c(c1C)c(=O)n(-c1ccccc1)c(=O)n2CC(=O)N(CC)c1cccc(C)c1	-1.4%[60.1 µM]	32.3%	0.7%	-18.3%	-18.8%	-3.9%
COC(=O)c1ccccc1NC(=O)c1cc2nc(C3CC3)cc(C(F)(F)F)n2n1	-21.7%	?	50.1µM*	79.4µM*	1.4%	-5.8%
COc1cc2nc(N3CCOCC3)nc(NC3CCN(C)CC3)c2cc1OC	-16.9%	-6.6%	.	.	?	.
COc1ccc(OC)c(NC(=O)N2CCC3(CC2)Oc2ccccc2C(=O)N3Cc2ccccc2F)c1	4.7%	-13.8%	29.6%	.	-4.2%	.
Cc1cccc(NC(=O)C(C)OC(=O)c2ccccc2NS(=O)(=O)c2cc(C)c(C)c([N+](=O)[O-])c2)c1 (configuration not stated)	-3.1%	42.5%	27.1%	-22.7%	-3.3%	-0.6%
Cc1cc(CCC(=O)O)c(C)cc1CCC(=O)O	7.0%	-6.7%	-7.4%	-6.8%	0.2%	i
CCOc1ccc(-n2nc(CO)c(C(=O)NCc3ccccn3)n2)cc1	2.8%	8.5%	11.4%	-15.9%	3.9%	-9.3%
COc1cc2nc(CC(O)c3nc4cc(OC)c(OC)cc4[nH]3)[nH]c2cc1OC (configuration not stated)	10µM*	3.16µM*	.	.	?	.
Cc1cc(N2CCN(C)CC2)nc2ccc(NC(=O)Nc3ccccc3Cl)cc12	-16.5%	-3.6%	2.7%	-7.6%	-8.7%	-0.2%
COc1ccc(-c2nc3cccc(C)n3c2Nc2ccc(C)cc2)cc1	-9.0%	-6.0%	.	.	-2.6%	.
COc1ccccc1/C=C/c1ccnc2ccccc12	-3.4%	11.2%	.	.	-7.6%	.
COc1ccccc1NC(=O)C1CCN(C(=O)c2sc3nc[nH]c(=O)c3c2C)CC1	-4.0%[60.1 µM]	-4.4%	23.0%	-0.4%	0.1%	i
Cc1cc2c(c(=O)n1-c1ccccc1)C1O[C@](c3ccsc3)(Cc3cc(C#N)ccc31)O2	.	.	8.91µM*	.	.	.
Cc1ccc(OCCn2nnc3sc4c(c3c2=O)CCC(C(C)(C)C)C4)cc1 (configuration not stated)	-13.1%	-11.0%	22.4µM*	.	-4.8%	.
CCOc1ccc(CCNC(=O)c2cc3cc4cc(OC)ccc4nc3s2)cc1OCC	-28.8%	-3.6%	14.1µM*	-11.3%	11.5%	-3.4%
Cc1ccsc1C(=O)OCC(=O)NCc1ccco1	3.9%	154.6%	0.5%	-24.2%	4.9%	1.3%
COc1ccccc1/C=C/C=N/NC(=O)c1cc(-c2ccco2)[nH]n1	?	?	25.1µM*	?	-2.2%	1.9%
Cc1cc(C(=O)COc2ccc3ccc(=O)oc3c2)c(C)n1Cc1cccs1	-18.6%	-46.9%	50.1µM*	-17.6%	-11.4%	2.8%
CCOC(=O)c1sc(NC(=O)CSc2n[nH]c(-c3ccccc3)n2)c(C#N)c1C	-18.0%	-10.9%	-13.5%	?	-11.1%	1.0%
O=c1c2ccccc2sn1-c1cc(S(=O)(=O)N2CCOCC2)ccc1N1CCOCC1	2.9%	37.5%	10.9%	-10.8%	31.6µM*!	5.0%
O=c1[nH]c2cc(F)ccc2c2ccc(F)cc12	-22.9%	?	.	20µM*	-3.9%	-2.7%
Cc1cccc2cc(C#N)c(SCCN3CCCCC3)nc12	-29.1%	?	.	?	50.1µM*	-18.7%
Cc1ccccc1C(c1c(C)n(C)n(-c2ccccc2)c1=O)c1c(C)n(C)n(-c2ccccc2)c1=O	-16.6%	-15.1%	0.9%	-8.3%	-4.7%	-9.5%
SMILES	Pol kappa inh	POLI inh	POLB inh	POLH inh	FEN1 inhibitor	PGK inhibitor
Cc1ccc(NC(=O)C2CCCN2S(=O)(=O)c2cccc3cccnc23)cc1C (configuration not stated)	-5.8%	-2.0%	21.4%	-10.1%	-15.3%	6.2%
Cc1oc2c(cc(NS(=O)(=O)c3ccc(Cl)cc3)c3ccccc32)c1C(=O)O	-40.5%	46.1%	19.9%	50.1µM*	-20.4%	-8.6%
O=c1c2cc(N3CCOCC3)ccc2[nH]c(=S)n1Cc1ccco1	79.4µM*	10µM*	?	89.1µM*	?	-6.7%
COc1ccccc1/C=C1\SC(=S)N(NS(=O)(=O)c2ccccc2)C1=O	-16.9%	-18.6%	-18.9%	?	-15.6%	3.2%
CCC(=O)NC1=C(NC(C)c2ccccc2)C(=O)c2ccccc2C1=O (configuration not stated)	-1.5%	41.8%	6.9%	-1.4%	1.6%	4.8%
CCOC(=O)CCc1c(C)nc2cc(-c3cc(OC)cc(OC)c3)[nH]n2c1=O	-9.5%	4.5%	28.2µM*	-14.7%	13.9%	7.4%
S=c1[nH]c(=S)c2[nH]cnc2[nH]1	-10.7%	79.4µM*	.	.	-0.6%	.
CSc1ccc(/C=N/NC(=O)c2ccc(C)c(C)c2)cc1	-23.6%	?	25.1µM*	?	-16.3%	3.0%
O=C(Nc1ccc([N+](=O)[O-])cc1)Nc1cnccn1	-6.7%	10.5%	39.8µM*	-8.7%	-17.6%	i
O=C(CCCOc1ccc(Cl)cc1Cl)N1CCc2ccccc2C1	-6.3%	-16.7%	-1.4%	-15.9%	-11.9%	.
COc1cc(Cl)c(C)cc1NC(=O)CCn1c(=O)c2cccn2c2cccnc21	2.9%	1.8%	13.2%	79.4µM*	4.3%	-19.5%
COc1ccccc1CCNC(=O)CSc1ccc(-c2ccco2)nn1	-22.9%	?	15.8µM*	-16.0%	-2.1%	-8.3%
Cc1ccc(CSc2nnc(-c3ccc(NC(=O)CCc4ccccc4)cc3)n2C)cc1	-12.2%	14.3%	.	.	15.9%	.
CCOc1cc(/C=C2\SC(=S)N(NS(=O)(=O)c3ccc(C)cc3)C2=O)ccc1O	?	?	.	?	-34.2%	-6.6%
COc1ccc(Nc2nc(N3CCOCC3)nc(N3CCOCC3)n2)cc1	-4.6%	-15.3%	47.2%	-9.3%	-2.2%	i
COc1ccc(-[n+]2c(C)cc(/C=C3\Sc4ccccc4N3C)cc2C)cc1	-5.3%[60.1 µM]	23.8%	35.5µM*	-18.5%	22.4µM*	7.2%
COc1cc(OC)cc(OC(=O)c2ccc3c(=O)n4c(nc3c2)CCC4)c1	-25.1%	39.8µM*	.	39.8µM*	-5.8%	-5.5%
CC(=O)c1cccc(NC(=O)c2noc3c2CCCC3)c1	1.5%	59.4%	1.3%	-8.4%	-2.6%	-0.7%

Bioassay records (PubChem)
